# KLF5 inhibitor: KLF5 expression inhibitors, primary screen, DLD-1 cells, luminescence; DLD-1 KLF5 promoter-luciferase reporter; inhibition, % at 5 µM; actives 0.23% (n = 290,000);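 active = inhibition above a per-plate limit of that plate's mean compound inhibition plus 3 SD, cut at about 60% in these data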;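 note: 0% = DMSO wells and 100% = LY294002 at 200 µM; higher means less KLF5 promoter-driven luciferase light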
# TMEM16A act: TMEM16A chloride channel activators or potentiators, primary screen, cell-based, HTS. Anoctamin-1 (Mus musculus), Q8BHY3. HEK293 TMEM16A/YFP-H148Q/I152L, iodide quench fluorescence; active compounds read low. B-score at 10 µM. actives 0.3% (n = 340,000);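 active = fluorescence-ratio B-score plate-corrected deviation score at least 3 library SD below zero, with starting fluorescence score within 5 deviations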;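 note: channel opened by trigger with iodide after compound preincubation; score built on the fluorescence ratio of max minus min over baseline; more negative score means more quench and so TMEM16A activation or potentiation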
# Target sequence (Q8BHY3 whole entry, looked up): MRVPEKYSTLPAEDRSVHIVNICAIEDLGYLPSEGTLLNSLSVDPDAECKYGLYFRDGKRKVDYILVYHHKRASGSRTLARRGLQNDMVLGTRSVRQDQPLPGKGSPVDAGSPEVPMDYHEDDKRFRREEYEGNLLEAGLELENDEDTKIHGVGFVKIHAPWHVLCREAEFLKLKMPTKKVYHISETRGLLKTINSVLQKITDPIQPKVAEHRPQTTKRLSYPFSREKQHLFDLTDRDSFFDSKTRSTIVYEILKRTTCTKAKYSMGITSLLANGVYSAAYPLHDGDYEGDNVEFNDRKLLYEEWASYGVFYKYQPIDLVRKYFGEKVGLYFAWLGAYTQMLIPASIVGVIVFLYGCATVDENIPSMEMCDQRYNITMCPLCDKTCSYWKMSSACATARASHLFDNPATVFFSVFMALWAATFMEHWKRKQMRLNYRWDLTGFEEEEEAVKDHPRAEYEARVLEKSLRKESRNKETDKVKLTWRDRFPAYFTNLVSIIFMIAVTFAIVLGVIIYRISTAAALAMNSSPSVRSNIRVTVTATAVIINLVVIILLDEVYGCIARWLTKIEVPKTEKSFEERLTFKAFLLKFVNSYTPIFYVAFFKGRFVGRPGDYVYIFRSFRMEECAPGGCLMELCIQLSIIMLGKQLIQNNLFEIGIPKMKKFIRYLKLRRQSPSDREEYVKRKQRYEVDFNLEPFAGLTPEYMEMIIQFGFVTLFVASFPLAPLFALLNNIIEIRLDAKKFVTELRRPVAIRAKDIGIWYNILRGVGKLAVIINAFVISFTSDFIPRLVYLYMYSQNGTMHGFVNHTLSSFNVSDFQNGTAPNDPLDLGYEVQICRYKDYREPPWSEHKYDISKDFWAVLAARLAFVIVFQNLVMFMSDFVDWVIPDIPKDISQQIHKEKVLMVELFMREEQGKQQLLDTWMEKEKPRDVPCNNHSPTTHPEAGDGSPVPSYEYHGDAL
# 697 NFkB inh: inhibitors of PMA/ionomycin-induced NF-kB reporter, 697 cells, primary screen, B-cell NF-kB inhibitor project, cell-based, luminescence, uHTS | 697 B-cell NF-kB luciferase reporter, 16 h | inhibition, % at 4 µM | actives 0.33% (n = 330,000) | AID 435022, 2010; in the data active = inhibition above about 35%
# ANO1 block: TMEM16A chloride channel inhibitors, primary screen, cell-based, HTS | Anoctamin-1 (Mus musculus), Q8BHY3 | HEK293 TMEM16A/YFP iodide influx fluorescence, ionomycin | normalized B-score (activity score, 25-100; higher = stronger inhibition) at 10 µM | actives 1.2% (n = 310,000) | AID 588511, 2011;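 active = ratio plate-corrected score three or more library SD toward inhibition, starting fluorescence score within five deviations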;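 note: score derived from kinetic fluorescence span divided by baseline fluorescence per well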
# aSyn 5UTR inh: MLPCN primary screen, SNCA 5' untranslated region; alpha-synuclein 5'UTR reporter, inhibitor activity; inhibition, % (tested at 7.5 µM); actives 0.82% (n = 300,000); AID 1813, 2009; in the data active = inhibition above about 60%;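 note: H4 neuroglioblastoma cells stably carrying SNCA 5'UTR luciferase fusion; 0% = DMSO wells and 100% = positive control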
# Jurkat NFkB inh: inhibitors of induced NF-kB luciferase reporter, primary screen, TCR NF-kB activation inhibitor project, cell-based, luminescence, uHTS | Jurkat, PMA/ionomycin-induced NF-kB luciferase reporter | inhibition, % at 4 µM | actives 0.53% (n = 330,000); in the data active = inhibition above about 50%
# An asterisk follows results filed as active; i = inactive; / = not tested or not shown. An excerpt weighted towards active compounds, which were near 2.5% of everything screened.
SMILES,KLF5 inhibitor,TMEM16A act,697 NFkB inh,ANO1 block,aSyn 5UTR inh,Jurkat NFkB inh
CCCn1c(N2CCN(CC(=O)c3c(C)n(C)c4ccc(OC)cc34)CC2)nc2c1c(=O)[nH]c(=O)n2C,13,i,15,/,63*,5
O=C(Nc1cccnc1)c1cc(-c2ccc(Cl)cc2Cl)on1,-18,i,2,i,-51,-82
CCCN(CC(=O)Nc1ccc(F)c(F)c1F)C(=O)Cc1ccc(S(=O)(=O)N2CCOCC2)s1,/,i,-14,/,/,-12
Cc1cc(C(=O)CSc2nnc3ccccn23)c(C)n1-c1ccccc1,41,i,-25,i,102*,17
CCOc1ccc(N(CC(=O)Nc2ccccc2OC)S(=O)(=O)c2ccccc2)cc1,59,i,-9,i,123*,50
Cn1c(=O)c2ccccc2n(CC(=O)NCCC2=CCCCC2)c1=O,-53,i,-11,i,-9,-1
COC(CNC(=O)c1ccc(N2CCCC2=O)cc1)OC,-36,i,-21,i,-19,1
COc1ccc(O)c(/C=N/NC(=S)Nc2cccc(S(=O)(=O)N(C)C)c2)c1,12,i,/,i,74*,/
C[C@H](NC(=O)C1(c2ccccc2)CCN(C(=O)[C@H]2CSCN2C(=O)OC(C)(C)C)CC1)C(=O)O,12,-5.1*,1,i,-6,-14
Cc1ccc(S(=O)(=O)N2[C@@H](c3cccc(Cl)c3)C(C(=O)O)=CC[C@H]2c2ccc(Cl)cc2)cc1,/,i,4,100*,/,-19
CCC(=O)N1CCN(c2ccc(NC(=O)c3cc4ccccc4o3)cc2Cl)CC1,-2,i,-10,100*,-30,24
COc1ccc(CCNC(=O)C(=O)NCC2CCCN2S(=O)(=O)c2ccccc2)cc1 (stereo unspecified),/,i,-5,i,3,10
CCOc1ccccc1N1Cc2ccccc2C1,-8,-5.5*,9,i,-10,3
CCN(CC)S(=O)(=O)c1cccc(NC(=O)CN2C(=O)NC3(CCOc4ccccc43)C2=O)c1 (stereo unspecified),/,i,15,/,/,13
CCCCNc1c(-c2ccc(OC)c(SC3CCCCC3)c2)nc2cnccn12,/,i,8,i,31,17
CNS(=O)(=O)c1cc2c3c(cccc3c1)C(=O)NC2=O,11,i,4,i,71*,0
Oc1c(N=Nc2ccccn2)ccc2ccccc12,9,i,-184,i,74*,47
C=CCSc1nc2ccccc2n1C(=O)/C=C/c1ccc(OC)c(OC)c1,-60,i,/,i,-219,/
Cc1ccsc1/C=N/NC(=O)c1ccncc1,7,i,-23,i,-25,-6
COc1cccc(NC(=O)COc2ccc(Br)c(C)c2)c1,-20,i,-9,i,-40,-12
CC(C)(C)OC(=O)NCCCCCc1nnc(SCC(=O)Nc2cccc(Cl)c2)o1,-45,i,-9,100*,2,7
CN1C(=O)Cc2cc(S(=O)(=O)NCc3cccs3)ccc21,-19,i,14,i,-30,8
COC(=O)C1(Cc2cc(-c3ccc(OC)cc3OC)no2)CCN(C(=O)OC(C)(C)C)CC1,-36,i,-13,25*,4,-13
CCCCCCSc1ccc([C@H]2N[C@@](C)(C(=O)OC)[C@H]3C(=O)N(C)C(=O)[C@@H]23)cc1,/,i,-4,100*,5,5
CCCCNC(=O)c1ccc(NC(=O)CC2SC(N3CCCC3)=NC2=O)cc1 (stereo unspecified),/,-26*,-11,/,/,-13
SMILES,KLF5 inhibitor,TMEM16A act,697 NFkB inh,ANO1 block,aSyn 5UTR inh,Jurkat NFkB inh
COc1ccc(-c2cccc(CCC(=O)N3CCN(c4cc(C)ccc4C)CC3)c2)cc1,/,/,11,/,/,/
CC(Oc1ccc(F)cc1)C(=O)Nc1cc(S(=O)(=O)N2CCCCC2)ccc1N1CCOCC1 (stereo unspecified),/,i,-22,i,5,4
Cc1cccc(S(=O)(=O)c2c(C)cc(C)[nH]c2=O)c1,-22,i,4,i,-17,-3
COc1ccc(C(=O)Nc2cccc(-c3ccc4nncn4n3)c2)cc1OC,-31,-6.9*,15,i,-2,-1
C#CCOCCOCCOCCNc1nc(N2CCN(C(=O)CCCCCCCCCCNC(=O)Cn3cc(CCCCCN)nn3)CC2)nc(N2CCN(C(=O)CCCCCCCCCCNC(=O)[C@@H](CCSC)n3cc(CCO)nn3)CC2)n1,/,-4.6*,-17,i,/,17
COc1ccc(CCNC(=O)c2cc(C3CC3)nc3c2cnn3C(C)C)cc1,/,i,-7,/,/,11
Cc1ccc(Cc2nnc(SCC(=O)Nc3ccccc3Cl)[nH]c2=O)cc1,/,i,-10,i,6,-2
CCN1C(=O)[C@@H]2[C@@H](c3ccc(-c4ccc(C(C)=O)cc4)cc3)N3CCCC[C@@]3(C(=O)OC)[C@@H]2C1=O,/,i,-18,i,10,-3
Cc1cc(C)c(NC(=O)CNC(=O)c2cc([N+](=O)[O-])ccc2N2CCOCC2)c(C)c1,/,i,15,i,4,-3
CCCc1ccc(Oc2cn[nH]c2-c2ccc(O)c(C)c2O)cc1,-8,i,-5,100*,-12,-10
N=c1ccn(Cc2cccc(Cl)c2)cc1,6,i,29,i,34,20
CCOC(=O)c1c(C)[nH]c(C)c1S(=O)(=O)NCc1ccccc1C,-8,i,-13,i,8,1
CCCC(=O)NC(Nc1ccccc1F)C(Cl)(Cl)Cl (stereo unspecified),4,/,21,100*,-15,13
CCOc1ccc(OCCC(=O)OCC(=O)Nc2ccc(C)c(S(=O)(=O)N3CCCCC3)c2)cc1,/,i,8,100*,4,-1
COc1ccccc1C(=O)Nc1ccccc1N1CCN(C(=O)c2ccc(Cl)cc2)CC1,-17,i,-18,i,-14,9
COc1ccc(N2CCCn3c2nc2c3c(=O)n(CCc3ccccc3)c(=O)n2C)cc1,/,-5*,29,i,29,3
COc1ccc(Cc2nc3ccc(C(=O)N4CCN(C)C(C)C4)cc3o2)cc1OC (stereo unspecified),-22,i,-49,i,-11,31
COc1ccc(CC(=O)NNC(=O)CSc2ccc(C)cc2)cc1,-6,-7.1*,4,i,1,-3
Cc1ccccc1OCc1n(CC(=O)OC2CC(C)CCC2C(C)C)c2ccccc2[n+]1C (stereo unspecified),-12,i,-39,100*,85*,15
COC(=O)c1ccc(CNC(=O)CCc2c[nH]c3ccccc23)cc1,-6,i,11,i,-9,8
NS(=O)(=O)c1ccc(NC(=O)COC(=O)c2ncc(Cl)c(Cl)c2Cl)cc1,/,-5*,23,/,/,2
